Assay results: ChEMBL document CHEMBL1157539, “Thousands of chemical starting points for antimalarial lead identification” (Nature, 2010)

The compounds below were run on Plasmodium falciparum (assay: GSK_TCMDC: Inhibition of Plasmodium falciparum 3D7 in whole red blood cells, using parasite LDH activity as an index of growth. Test compounds present at 2uM).
Type: functional

Point of comparison: `CC[C@H]1CN2CCc3c([nH]c4ccccc34)[C@@H]2C[C@@H]1CC1c2cc(OC)c(OC)cc2CCN1C.Cl` (stereo not given in full), Inhibition 85%. Against it:
- COC(=O)Cn1c(C2CCN(CC3CCN(C(=O)/C=C/c4ccc(Cl)c(Cl)c4)CC3)CC2)nc2ccccc21 — higher, 86%
- Br.COc1ccc(CCCON2C(=N)N=C(N)NC2(C)C)cc1 — higher, 95%
- O=C(Nc1cccc(CN2CCN(C(=O)c3cccc(F)c3)CC2)c1)c1ccco1.O=C(O)C(F)(F)F — higher, 88%
- COc1ccc(OC)c(-c2cccc(-c3cccc(NC(=O)c4ccc([N+](=O)[O-])o4)c3)n2)c1 — higher, 98%
- CCOc1cc(N)c2nc3ccc([N+](=O)[O-])cc3cc2c1 — higher, 100%
- Cc1cccc(CNc2nc(C)cc(NCCC(=O)Nc3ccccc3)n2)c1.O=C(O)C(F)(F)F — higher, 100%
- CC(C)c1cc(Oc2c(I)cc(CCNCc3ccccc3)cc2I)ccc1O.Cl — higher, 95%
- CC1CN(c2cnn(Cc3cccc(NC(=O)Nc4ccc(F)cc4[N+](=O)[O-])c3)c(=O)c2Cl)CC(C)N1.O=C(O)C(F)(F)F (stereo not given) — higher, 91%
- Cc1ccc(Cl)cc1N1CCN(CCCNC(=O)C2CCN(c3nc4ccccc4[nH]3)CC2)CC1 — higher, 88%
- COc1cc(CNc2ncc(-c3ccsc3)c(-c3nccs3)n2)cc(OC)c1 — higher, 86%
- CC(C)NC[C@@H](O)[C@H](Cc1ccccc1)NC(=O)c1cc2c3c(c1)c(C(C)C)cn3CCS(=O)(=O)N2C.O=CO — higher, 98%
- Cc1c(CCC#N)c(NCc2ccccc2)n2c(nc3ccccc32)c1C#N — higher, 100%
- N#Cc1cccc(CN2CCCN(Cc3ccc(C(=O)Nc4ccc(Cl)cc4)cc3)CC2)c1.O=C(O)C(F)(F)F — higher, 98%
- CC(C)(C)NCCN(Cc1ccc(-c2ccc(C(F)(F)F)cc2)cc1)C(=O)Cn1c(CCc2cccc(F)c2F)nc(=O)c2ccccc21 — higher, 99%
- Cc1nc(-c2nc(NCCc3c(C)noc3C)ncc2-c2ccsc2)sc1C — higher, 87%
- Cc1ccc2[nH]cc(/C=C/C(=O)NC3CCC(CCN4CCc5ccc(C#N)cc5CC4)CC3)c2c1.Cl (stereo not given) — higher, 93%
- CS(=O)(=O)N1CC2(CCN(CCC(NC(=O)NCc3ccccc3Cl)c3ccc(Cl)c(Cl)c3)CC2)c2ccccc21 (stereo not given) — the same, 85%
- CN1CCC(c2c[nH]c3ccc(NC(=O)Nc4ccc(-c5ccncc5)c(Cl)c4Cl)cc23)CC1 — higher, 100%
- c1csc(-c2nc(N3CCCCC3)ncc2-c2ccsc2)n1 — higher, 89%
- COc1ccc(S(=O)(=O)Nc2ccc(C(=O)NCc3ccc(C(F)(F)F)cc3)cc2)cc1N1CCN(CC2CC2)CC1.O=C(O)C(F)(F)F — higher, 95%
- O=C(/C=C/c1ccc(Cl)c(Cl)c1)NCCCCCN1CCC(NC(=O)NC2CCCC2)CC1 — higher, 99%
- O=C(Nc1ccc(S(=O)(=O)NCCCN2CCOCC2)cc1)c1cc(-c2ccccc2)[nH]n1 — lower, 82%
- COc1ccc2[nH]c(C(=O)Nc3ccc4[nH]c(-c5ccccc5)nc4c3)cc2c1.O=C(O)C(F)(F)F — higher, 96%
- O=C(/C=C/c1ccc(Cl)c(Cl)c1)NCCCCCN1CCC(NC(=O)c2ccc(F)c(F)c2)CC1 — higher, 99%
- COc1ccc(CN2CCC(NCc3cccc([N+](=O)[O-])c3)CC2)cc1.O=C(O)C(F)(F)F — higher, 92%
- CC(C)(C)c1ccc(NC(=O)c2ccc(CN3CCCN(Cc4ccc(F)cc4)CC3)cc2)cc1.O=C(O)C(F)(F)F — higher, 87%
- NC(=O)c1cccc(CNC(=O)NC[C@H]2CN(Cc3ccc(Cl)c(Cl)c3)CCO2)c1 — higher, 98%
- CCCCC(=O)Nc1nc2ccc([N+](=O)[O-])cc2s1 — higher, 91%
- Cl.O=C(/C=C/c1ccccc1F)NC1CCC(CCN2CCc3ccc(-c4cccnc4)cc3CC2)CC1 (stereo not given) — higher, 92%
- Cc1cc(OCC2CCN(c3ncc(C(=O)Nc4ccccc4)cc3Cl)CC2)ccc1F — higher, 91%
- Oc1ccc2[nH]cc(C3CCN(CCC(c4ccccc4)c4ccccc4)CC3)c2c1 — higher, 90%
- O=C(Nc1cccc(-c2nn3ccccc3c2-c2ccnc(Nc3ccccc3)n2)c1)c1c(F)cccc1F — higher, 98%
- Cc1cc(NC(=O)c2cccs2)ccc1OC1CCN(Cc2ccccc2)CC1.O=C(O)C(F)(F)F — higher, 95%
- O=C(NC1CC1)c1ccc(Cn2c(SCc3cccc(Cl)c3)nc3ccccc3c2=O)cc1 — higher, 90%
- COc1cc(C(=O)Nc2nc3ccccc3[nH]2)ccc1OCC(=O)Nc1cccc(C(F)(F)F)c1 — higher, 100%
- Cc1cccc2nc(-c3ccc(-c4cccc(NCc5cn6cccnc6n5)c4)cc3)[nH]c12 — higher, 94%
- CCOC(=O)c1c(C)n(-c2ccccc2)c2ccc(OC(=O)COc3ccc(Cl)cc3Cl)cc12 — higher, 99%
- CCn1cnc2c(N3CCCS3(=O)=O)cc(C(=O)N[C@@H](Cc3ccccc3)[C@H](O)CNC(C)(C)c3cccc(C(F)(F)F)c3)cc21 — higher, 99%
- CN1CCCN(Cc2ccc(-c3ccc(NC(=O)c4cccc(C#N)c4)cc3)cc2)CC1.O=C(O)C(F)(F)F — higher, 97%
